Data taken from article PMC12820563, “FoxP3 forms a head-to-head dimer in vivo and stabilizes its multimerization on adjacent microsatellites”.
The full ranking holds about 16,000 sequences; the median of “rpm ratio (pull-down/input)” is about 0.94, and the highest 2% start at about 1.7. Only a selection was taken, and the highest values are over-represented in it overall.

The sequences below were run against T1, MBP-FoxP1dN (Mus musculus, UniProt P58462 326-579) (assay: PD-seq (MBP pull-down with sequencing); 20 mM Tris-HCl pH 7.5, 100 mM NaCl, 1.5 mM MgCl2, 0.4 uM protein, 0.1 uM dsDNA library, 30 min, room temperature, amylose pull-down; high values mean tight binding). Conditions: protein: recombinant; tags: His6-MBP; chain copies: 2; dsDNA, one strand shown.
T1 sequence: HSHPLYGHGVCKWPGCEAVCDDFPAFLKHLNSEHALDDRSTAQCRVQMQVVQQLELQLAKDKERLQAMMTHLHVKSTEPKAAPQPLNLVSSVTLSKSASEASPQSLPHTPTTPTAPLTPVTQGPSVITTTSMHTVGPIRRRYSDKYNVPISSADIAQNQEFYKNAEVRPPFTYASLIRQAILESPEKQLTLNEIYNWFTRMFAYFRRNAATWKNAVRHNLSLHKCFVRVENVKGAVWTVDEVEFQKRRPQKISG
Procedure, shortened: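 E. coli-expressed mouse FoxP3 or FoxP1 fragment, N-terminus removed and tagged with His6-MBP, was used at 0.4 µM against 0.1 µM of a Klenow-filled degenerate double-stranded DNA library. After 30 min at room temperature in Tris pH 7.5 buffer with NaCl and MgCl2, complexes were pulled down on amylose resin and washed three times. Binding is pull-down over input reads-per-million enrichment from pooled replicates of the proteinase K-released, PCR-barcoded, Illumina-sequenced DNA.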

Row | Sequence | binding signal
1 | GATGATTGTTCTCCCAGCTGATGAATTTTATGTGTCGAGTAAACAAATTTTCCTAATCTTTCTGTTCAAGCGCCATCTAC | 1.13 RPM ratio (pull-down/input)
2 | GATGATTGTTCTCCCAGCTGATGAATTCTCCTATTCGAGTAAACAAATTTTCCTAATCTTTCTGTTCAAGCGCCATCTAC | 0.943 RPM ratio (pull-down/input)
3 | GATGATTGTTCTCCCAGCTGATGAATTATATTAATCGAGTAAACAAATTTTCCTAATCTTTCTGTTCAAGCGCCATCTAC | 1.1 RPM ratio (pull-down/input)
4 | GATGATTGTTCTCCCAGCTGATGAATTTGTGTCGTCGAGTAAACAAATTTTCCTAATCTTTCTGTTCAAGCGCCATCTAC | 1.23 RPM ratio (pull-down/input)
5 | GATGATTGTTCTCCCAGCTGATGAATTGAGCAGATCGAGTAAACAAATTTTCCTAATCTTTCTGTTCAAGCGCCATCTAC | 0.835 RPM ratio (pull-down/input)
6 | GATGATTGTTCTCCCAGCTGATGAATTGTAAAAGTCGAGTAAACAAATTTTCCTAATCTTTCTGTTCAAGCGCCATCTAC | 0.943 RPM ratio (pull-down/input)
7 | GATGATTGTTCTCCCAGCTGATGAATTTATTTGATCGAGTAAACAAATTTTCCTAATCTTTCTGTTCAAGCGCCATCTAC | 1.2 RPM ratio (pull-down/input)
8 | GATGATTGTTCTCCCAGCTGATGAATTTGTTGTCTCGAGTAAACAAATTTTCCTAATCTTTCTGTTCAAGCGCCATCTAC | 2.42 RPM ratio (pull-down/input)
9 | GATGATTGTTCTCCCAGCTGATGAATTTCCGAAGTCGAGTAAACAAATTTTCCTAATCTTTCTGTTCAAGCGCCATCTAC | 0.787 RPM ratio (pull-down/input)
10 | GATGATTGTTCTCCCAGCTGATGAATTGTGTTTTTCGAGTAAACAAATTTTCCTAATCTTTCTGTTCAAGCGCCATCTAC | 2.33 RPM ratio (pull-down/input)
11 | GATGATTGTTCTCCCAGCTGATGAATTGACGCTTTCGAGTAAACAAATTTTCCTAATCTTTCTGTTCAAGCGCCATCTAC | 1.33 RPM ratio (pull-down/input)
12 | GATGATTGTTCTCCCAGCTGATGAATTATTGCTATCGAGTAAACAAATTTTCCTAATCTTTCTGTTCAAGCGCCATCTAC | 1.3 RPM ratio (pull-down/input)
13 | GATGATTGTTCTCCCAGCTGATGAATTAACAGTTTCGAGTAAACAAATTTTCCTAATCTTTCTGTTCAAGCGCCATCTAC | 1.09 RPM ratio (pull-down/input)
14 | GATGATTGTTCTCCCAGCTGATGAATTTCGGCTGTCGAGTAAACAAATTTTCCTAATCTTTCTGTTCAAGCGCCATCTAC | 0.82 RPM ratio (pull-down/input)
15 | GATGATTGTTCTCCCAGCTGATGAATTTATTTCATCGAGTAAACAAATTTTCCTAATCTTTCTGTTCAAGCGCCATCTAC | 1.16 RPM ratio (pull-down/input)
16 | GATGATTGTTCTCCCAGCTGATGAATTTCTGTCTTCGAGTAAACAAATTTTCCTAATCTTTCTGTTCAAGCGCCATCTAC | 0.89 RPM ratio (pull-down/input)
17 | GATGATTGTTCTCCCAGCTGATGAATTCAATGCGTCGAGTAAACAAATTTTCCTAATCTTTCTGTTCAAGCGCCATCTAC | 1.05 RPM ratio (pull-down/input)

Row | Sequence | binding signal
18 | GATGATTGTTCTCCCAGCTGATGAATTCTGTTGTTCGAGTAAACAAATTTTCCTAATCTTTCTGTTCAAGCGCCATCTAC | 2.6 RPM ratio (pull-down/input)
19 | GATGATTGTTCTCCCAGCTGATGAATTCGCCGATTCGAGTAAACAAATTTTCCTAATCTTTCTGTTCAAGCGCCATCTAC | 0.86 RPM ratio (pull-down/input)
20 | GATGATTGTTCTCCCAGCTGATGAATTTGCATGATCGAGTAAACAAATTTTCCTAATCTTTCTGTTCAAGCGCCATCTAC | 1.05 RPM ratio (pull-down/input)
21 | GATGATTGTTCTCCCAGCTGATGAATTGGTGTCGTCGAGTAAACAAATTTTCCTAATCTTTCTGTTCAAGCGCCATCTAC | 1.04 RPM ratio (pull-down/input)
22 | GATGATTGTTCTCCCAGCTGATGAATTTTGTACTTCGAGTAAACAAATTTTCCTAATCTTTCTGTTCAAGCGCCATCTAC | 0.97 RPM ratio (pull-down/input)
23 | GATGATTGTTCTCCCAGCTGATGAATTGAAAATCTCGAGTAAACAAATTTTCCTAATCTTTCTGTTCAAGCGCCATCTAC | 0.791 RPM ratio (pull-down/input)
24 | GATGATTGTTCTCCCAGCTGATGAATTAGTAATTTCGAGTAAACAAATTTTCCTAATCTTTCTGTTCAAGCGCCATCTAC | 1.07 RPM ratio (pull-down/input)
25 | GATGATTGTTCTCCCAGCTGATGAATTCTCCCTCTCGAGTAAACAAATTTTCCTAATCTTTCTGTTCAAGCGCCATCTAC | 0.869 RPM ratio (pull-down/input)
26 | GATGATTGTTCTCCCAGCTGATGAATTTCTTATCTCGAGTAAACAAATTTTCCTAATCTTTCTGTTCAAGCGCCATCTAC | 0.829 RPM ratio (pull-down/input)
27 | GATGATTGTTCTCCCAGCTGATGAATTGTTGTGGTCGAGTAAACAAATTTTCCTAATCTTTCTGTTCAAGCGCCATCTAC | 2.1 RPM ratio (pull-down/input)
28 | GATGATTGTTCTCCCAGCTGATGAATTGTTATCATCGAGTAAACAAATTTTCCTAATCTTTCTGTTCAAGCGCCATCTAC | 1.73 RPM ratio (pull-down/input)
29 | GATGATTGTTCTCCCAGCTGATGAATTGGTTTGGTCGAGTAAACAAATTTTCCTAATCTTTCTGTTCAAGCGCCATCTAC | 0.947 RPM ratio (pull-down/input)
30 | GATGATTGTTCTCCCAGCTGATGAATTATTTGTATCGAGTAAACAAATTTTCCTAATCTTTCTGTTCAAGCGCCATCTAC | 2 RPM ratio (pull-down/input)
31 | GATGATTGTTCTCCCAGCTGATGAATTTGTTAGTTCGAGTAAACAAATTTTCCTAATCTTTCTGTTCAAGCGCCATCTAC | 1.78 RPM ratio (pull-down/input)
32 | GATGATTGTTCTCCCAGCTGATGAATTAATTATTTCGAGTAAACAAATTTTCCTAATCTTTCTGTTCAAGCGCCATCTAC | 1.12 RPM ratio (pull-down/input)
33 | GATGATTGTTCTCCCAGCTGATGAATTTTTATTTTCGAGTAAACAAATTTTCCTAATCTTTCTGTTCAAGCGCCATCTAC | 2.75 RPM ratio (pull-down/input)
